Source: PubChem BioAssay (Tox21)
Inconclusive results are not listed. Where a call stands in place of a potency, no number is given. A number with no mark means an inactive call. The source made the active and inactive calls. Unless noted, the call rests on the fitted dose curve.

How the values were obtained:
[1] = qHTS assay to identify small molecule antagonists of the vitamin D receptor (VDR) signaling pathway - cell viability counter screen (AID 743225; active means well fitted curve in the direction sought with a large enough effect in the repeat runs; an effect the other way counts as inactive or inconclusive; further: nearly all actives have a fitted effect of over 50% in size)
How it was run: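 Compounds were pinned onto VDR-bla HEK 293T cells together with 1-alpha,25-dihydroxyvitamin D3 at 3 nM final. After 16 h at 37C and 5% CO2 plus the reporter readout, cell viability was measured by CellTiter-Glo luminescence (30 min, room temperature).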

[2] = qHTS assay to identify small molecule agonists of the NFkB signaling pathway (AID 1159509; active means well fitted curve in the direction sought with a large enough effect in the signal ratio in the repeat runs, not every such curve was filed as active; the % refers to the signal ratio; further: series mostly up to about 61 µM)
How it was run: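 After overnight attachment, reporter cells received test compounds, DMSO or positive controls and were incubated 5 hr at 37 C. FRET substrate was then added for 1.5 hr at room temperature before dual-emission fluorescence reading.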

[3] = qHTS assay to identify small molecule agonists of the NFkB signaling pathway - cell viability counter screen (AID 1159515); further: series mostly up to about 61 µM; nearly all actives have a fitted effect of over 55% in size
How it was run: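 Using the same wells as the NFkB reporter read, ME-180 NFkB-bla cells given compounds for 5 hr were assessed for viability via CellTiter-Glo, with luminescence taken after a 30 min room-temperature incubation.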

[4] = qHTS assay to identify small molecule agonists of the endoplasmic reticulum stress response signaling pathway (AID 1159516; active means well fitted activation curve with a large enough effect in the signal ratio in the repeat runs, not every such curve was filed as active; the % refers to the signal ratio)
How it was run: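 An ESRE-bla HeLa cell assay: compounds were pin-transferred from DMSO onto overnight-plated cells and left 5 hr at 37 C. Substrate was then loaded for 2 hr at room temperature before reading fluorescence at 460 nm and 530 nm.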

[5] = qHTS assay to identify small molecule agonists of the endoplasmic reticulum stress response signaling pathway - cell viability counter screen (AID 1159517);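 further: HeLa cells carrying an ER stress response element beta-lactamase reporter; series mostly up to about 61 µM; nearly all actives have a fitted effect of over 50% in size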
How it was run: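 Cells, HeLa ESRE-bla; density, 1,500/well; dosing, 5 hr at 37 C, 5% CO2; readout, CellTiter-Glo luminescence after 30 min RT.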

[6] = qHTS assay to identify small molecule antagonists of the retinoid-related orphan receptor gamma (ROR-gamma) signaling pathway - cell viability counter screen (AID 1159520; active means well fitted curve in the direction sought with a large enough effect in the repeat runs; an effect the other way counts as inactive or inconclusive; further: nearly all actives have a fitted effect of over 50% in size)
How it was run: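 Cytotoxicity was read from cellular ATP (CellTiter-Glo luminescence) after 16 hr at 37 C with 1 uM doxycycline induction. The inducer was added 2 hr after compound transfer to Tet-on ROR gamma CHO cells.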

[7] = target: Nuclear receptor ROR-gamma (Homo sapiens) (UniProt P51449); test: qHTS assay to identify small molecule antagonists of the retinoid-related orphan receptor gamma (ROR-gamma) signaling pathway (AID 1159521; active means well fitted curve in the direction sought with a large enough effect in the repeat runs; an effect the other way counts as inactive or inconclusive;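 further: CHO cells with doxycycline inducible ROR-gamma driving an RORE luciferase reporter; top concentration of the series differs between compounds; nearly all actives have a fitted effect of over 50% in size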)
How it was run: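 Test compounds were applied to Tet-on RORγ CHO cells 2 h ahead of doxycycline hyclate (1 uM final). Luciferase reporter activity was quantified by luminescence after 16 h at 37 C and 5% CO2.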

[8] = qHTS assay to identify small molecule agonists of the AP-1 signaling pathway - cell viability counter screen (AID 1159525); further: nearly all actives have a fitted effect of over 55% in size
How it was run: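 Luminescent ATP readout (Cell Titer Glo, 30 min RT), normalised to DMSO and tetra n-octyl ammonium bromide controls. Cells were ME-180 AP-1-bla in 0.5% dialyzed FBS Opti-MEM, with a 5 h, 37 °C compound exposure.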

[9] = qHTS assay to identify small molecule agonists of the AP-1 signaling pathway (AID 1159526)
[10] = target: Retinoic acid receptor RXR-alpha (Homo sapiens) (UniProt P19793); test: qHTS assay to identify small molecule agonists of the RXR signaling pathway (AID 1159527); further: nearly all actives have a fitted effect of over 35% in size; further: potency means the concentration at half of the fitted maximal effect
How it was run: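 Using 9-cis retinoic acid as the reference agonist, chemicals were tested in HEK 293T cells […] for 16 hr; substrate loading lasted 2 hr at room temperature.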

Retinoic acid receptor RXR-alpha (Homo sapiens), sequence (P19793 whole entry, looked up): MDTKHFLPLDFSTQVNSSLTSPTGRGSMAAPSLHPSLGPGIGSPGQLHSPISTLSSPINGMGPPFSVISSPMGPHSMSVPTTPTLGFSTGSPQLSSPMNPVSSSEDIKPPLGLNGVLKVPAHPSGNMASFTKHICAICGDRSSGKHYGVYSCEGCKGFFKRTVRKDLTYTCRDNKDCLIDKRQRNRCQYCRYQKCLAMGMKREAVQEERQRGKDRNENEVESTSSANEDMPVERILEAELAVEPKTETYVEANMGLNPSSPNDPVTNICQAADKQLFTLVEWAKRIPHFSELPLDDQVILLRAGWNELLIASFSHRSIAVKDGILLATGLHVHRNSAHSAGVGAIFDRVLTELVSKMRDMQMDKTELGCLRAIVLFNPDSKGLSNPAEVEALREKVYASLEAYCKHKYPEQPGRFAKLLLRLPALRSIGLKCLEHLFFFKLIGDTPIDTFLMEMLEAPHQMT

Structure (SMILES)	outcome [1]	outcome [2]	outcome [3]	outcome [4]	outcome [5]	outcome [6]	outcome [7]	outcome [8]	outcome [9]	Potency [10]	activity, negative = cytotoxicity [6]	activity change, negative = inhibition [7]	viability change, negative = cytotoxic [8]	activation [9]	activation [10]
CN(C)CC/C=C1/c2ccccc2COc2ccc(CC(=O)O)cc21	inactive	inactive	inactive	inactive	inactive	inactive	inactive	inactive	inactive	inactive					
c1ccc(-c2nn[nH]n2)cc1	inactive	inactive	inactive	inactive	inactive	inactive	inactive	inactive	inactive	inactive					
CC(C)Cn1cnc2c1c(=O)n(C)c(=O)n2C	inactive	inactive	inactive	inactive	inactive	inactive	inactive	inactive	inactive	inactive					
CC1(C)Oc2ccc(C#N)cc2[C@@H](N2CCCC2=O)[C@@H]1O	inactive	inactive	inactive	inactive	inactive	inactive	inactive	inactive	inactive	inactive					
CCC[C@@H]1C[C@@H](C(=O)N[C@@H]([C@H]2O[C@H](SC)[C@H](O)[C@@H](O)[C@H]2O)[C@@H](C)O)N(C)C1	inactive	inactive	inactive	inactive	inactive	inactive	inactive	inactive	inactive	inactive					
C=CCCCC	inactive	inactive	inactive	inactive	inactive	inactive	inactive	inactive	inactive	inactive					
CCCCCCCCCCCCCCCCCCOCCO	inactive	inactive	inactive	inactive	inactive						-10.1% [at 19 µM]	-12.9% [at 19 µM]	-27.1% [at 15.8 µM]	0.248% [at 15.8 µM]	5.49% [at 15.8 µM]
CC(C)NC(=O)c1ccc(C=O)cc1	inactive	inactive	inactive	inactive	inactive	inactive	inactive	inactive	inactive	inactive					
N#Cc1cscn1	inactive	inactive	inactive	inactive	inactive	inactive	inactive	inactive	inactive	inactive					
CCOc1cccc(N)c1	inactive	inactive	inactive	inactive	inactive	inactive	inactive	inactive	inactive	inactive					
CC(CO)(CO)CO	inactive	inactive	inactive	inactive	inactive	inactive	inactive	inactive	inactive	inactive					
CCO	inactive	inactive	inactive	inactive	inactive	inactive	inactive	inactive	inactive	inactive					
O=C(CN1CCNCC1)NC1CCCCC1	inactive	inactive	inactive	inactive	inactive	inactive	inactive	inactive	inactive	inactive					
CCOCCOCC	inactive	inactive	inactive	inactive	inactive	inactive	inactive	inactive	inactive	inactive					
CN(C)CCOC(=O)C(c1ccccc1)C1(O)CCCC1 (stereo unspecified)	inactive	inactive	inactive	inactive	inactive	inactive	inactive	inactive	inactive	inactive					
CO[Si](CCCn1c(=O)n(CCC[Si](OC)(OC)OC)c(=O)n(CCC[Si](OC)(OC)OC)c1=O)(OC)OC	inactive	inactive	inactive	inactive	inactive	inactive	inactive	inactive	inactive	inactive					
CC(=O)O[C@@H]1CC2CCC1(C)C2(C)C (stereo partly specified)	inactive	inactive	inactive	inactive	inactive	inactive	inactive	inactive	inactive	inactive					
CC(=O)CCC1=C(C)CCCC1(C)C	inactive	inactive	inactive	inactive	inactive	inactive	inactive	inactive	inactive	inactive					
O=C(Cl)c1ccccc1[N+](=O)[O-]	inactive	inactive	inactive	inactive	inactive	inactive	inactive	inactive	inactive	inactive					
CC(=O)C1C(=O)C=C(C)OC1=O (stereo unspecified)	inactive		inactive	inactive	inactive	inactive	inactive	inactive	inactive	inactive					
C=CCCCCCCCC	inactive	inactive	inactive	inactive	inactive	inactive	inactive	inactive	inactive	inactive					
COc1c2occc2c(OC)c2c(=O)cc(C)oc12	inactive	inactive	inactive	inactive	inactive	inactive	inactive	inactive	inactive	inactive					
NCC1(Cc2noc(=O)[nH]2)CCCCC1	inactive	inactive	inactive	inactive	inactive	inactive	inactive	inactive	inactive	inactive					
CCCCCC/C=C/C(=O)OC	inactive	inactive	inactive	inactive	inactive	inactive	inactive	inactive	inactive	inactive					
O=C[O][Al]([O]C=O)[O]C=O	inactive	inactive	inactive	inactive	inactive	inactive	inactive	inactive	inactive	inactive					

Structure (SMILES)	outcome [1]	outcome [2]	outcome [3]	outcome [4]	outcome [5]	outcome [6]	outcome [7]	outcome [8]	outcome [9]	Potency [10]	activity, negative = cytotoxicity [6]	activity change, negative = inhibition [7]	viability change, negative = cytotoxic [8]	activation [9]	activation [10]
CCCCC1CCC(O)CC1 (stereo unspecified)	inactive	inactive	inactive	inactive	inactive	inactive	inactive	inactive	inactive	inactive					
CC(O)CC(C)O (stereo unspecified)	inactive	inactive	inactive	inactive	inactive	inactive	inactive	inactive	inactive	inactive					
CCC(=O)c1c(O)cc(O)cc1O	inactive	inactive	inactive	inactive	inactive	inactive	inactive	inactive	inactive	inactive					
CC(N)CCCC(C)(C)O (stereo unspecified)	inactive	inactive	inactive	inactive	inactive	inactive	inactive	inactive	inactive	inactive					
CC1(C)Cc2cccc(N)c2O1	inactive	inactive	inactive	inactive	inactive	inactive	inactive	inactive	inactive	inactive					
CC1=C(C(=O)O)N2C(=O)[C@@H](NC(=O)[C@H](N)c3ccccc3)[C@H]2SC1	inactive	inactive	inactive	inactive	inactive	inactive	inactive	inactive	inactive						
[O-][n+]1cccc(/C(Cl)=N/OC[C@@H](O)CN2CCCCC2)c1	inactive	inactive	inactive	inactive	inactive	inactive	inactive	inactive	inactive	inactive					
CCC(C)C(=O)OCCc1ccccc1 (stereo unspecified)	inactive	inactive	inactive	inactive	inactive	inactive	inactive	inactive	inactive	43.6 µM (active)					
CC(=O)O[C@H]1C[C@@H]2CC[C@@]1(C)C2(C)C	inactive	inactive	inactive	inactive	inactive	inactive	inactive	inactive	inactive	inactive					
O=C1CCC(=O)N1Cl	inactive	inactive	inactive	inactive	inactive	inactive	inactive	inactive	inactive	inactive					
CC1CC(=O)CC(C)(C)C1 (stereo unspecified)		inactive	inactive	inactive	inactive	inactive		inactive	inactive	inactive					
O=Cc1cc2ccccc2o1	inactive	inactive	inactive	inactive	inactive	inactive	inactive	inactive	inactive	inactive					
CC(=O)OC(C)=O	inactive	inactive	inactive	inactive	inactive	inactive	inactive	inactive	inactive	inactive					
O=C(O)CSCC(=O)NC1CCSC1=O (stereo unspecified)	inactive	inactive	inactive	inactive	inactive	inactive	inactive	inactive	inactive	inactive					
C=CCCCCCCCCC(=O)OCCCC	inactive	inactive	inactive	inactive	inactive	inactive	inactive	inactive	inactive	inactive					
CSc1cnccn1	inactive	inactive	inactive	inactive	inactive	inactive	inactive	inactive	inactive	inactive					
CC1c2ccccc2CN1NC(=O)c1ccc(Cl)c(S(N)(=O)=O)c1 (stereo unspecified)	inactive	inactive	inactive	inactive	inactive	inactive	inactive	inactive	inactive	inactive					
CC1=C(O)C(=O)C(C)O1 (stereo unspecified)	inactive	inactive	inactive	inactive	inactive	inactive	inactive	inactive	inactive	inactive					
O=C(O)[C@H](O)c1ccccc1	inactive	inactive	inactive	inactive	inactive	inactive	inactive	inactive	inactive	inactive					
CCN(CC)CCN	inactive	inactive	inactive	inactive	inactive	inactive	inactive	inactive	inactive	inactive					
OC1OCCOC1O (stereo unspecified)	inactive	inactive	inactive	inactive	inactive	inactive	inactive	inactive	inactive	inactive					
[O]=[Mo](=[O])=[O]	inactive	inactive	inactive	inactive	inactive						11.6% [at 19 µM]	4.36% [at 19 µM]	-2.83% [at 15.8 µM]	-20.6% [at 15.8 µM]	0.58% [at 15.8 µM]
CCCCCCC1(C)CCC(=O)O1 (stereo unspecified)	inactive	inactive	inactive	inactive	inactive	inactive	inactive	inactive	inactive	inactive					
CC1(C)CC(OC(=O)CCCCCCCCC(=O)OC2CC(C)(C)NC(C)(C)C2)CC(C)(C)N1	inactive	inactive	inactive	inactive	inactive						1.22% [at 19 µM]	5.06% [at 19 µM]	-4.65% [at 15.8 µM]	13.3% [at 15.8 µM]	-1.61% [at 15.8 µM]
